Z-score data for 108 sequences are collected here from PubChem BioAssay AID1508600 (Functional Genomics Laboratory (NCATS/FGL), 2020).

About 3,700 (7%) of roughly 53,000 sequences were called active. The entries come from a sample that favours actives as a whole. Unmarked numbers belong to inactive results.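 Rule for the calls: active = gene knockdowns whose robust z-score for IL-1 alpha signal is at least 2 or at most -2, so actives lie on both sides; inactive = the rest.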

The assay is described as follows: Components of the Cytosolic LPS Sensing Pathway: Gene Identification via Genome-wide siRNA Screen.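 Note: robust z of the log signal after scaling to non-targeting control siRNA wells of the plate.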 To be noted: RAW264.7 macrophages, IL-1a HTRF, actives lie on both sides, screened at 100 nM (by protocol), cells primed 5 h with Pam3CSK4 first. Summed up: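 IL-1a HTRF of supernatants after 24 hour LipidA transfection of Pam3CSK4-primed (5 hours) RAW264.7 cells, 48h post-siRNA transfection (100 nM). Scores: percent of plate negative-control median, then log-based robust z-score.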
On the technique in general: Time-resolved FRET reads energy transfer from a long-lived donor to a nearby acceptor.
Regarding CCUACUUGGGAAAGUUCGCTT against Egr3, the z-score was 1.5.

Regarding GCAAUUCCACGUAUGGAUUTT against Olfr652, the z-score is 0.336.

In the case of GGCCUACGAACAGGUCAUGTT against Foxa2, the z-score was 0.0835.

Consider GCAGCACGAACUGAUGACGTT against Plcd3, for which the z-score was -2.18 (active).

As to CCUCUCAACCACUGACUGATT against Gpatch4, the z-score is 0.836.

Take GCAGAAUUGAAGCUGGAAUTT against Stag1: the z-score is 2.49 (active).

For GGAAAUGAAGAGUGUUGAATT against Slc7a3, the z-score was -0.4.

As for CCCUAAGACGAAGGAAAUGTT against Pdrg1, the z-score is -0.844.

GGAAUGUUCCUUCGAGCAGTT against Ccdc28b: the z-score is -0.197.

On to CGGUGAUAACAGACAUUAATT against Aldh8a1, for which the z-score was -0.561.

As for GGAGGAAAGAAAAGAUCCATT against Tie1, the z-score is -0.102.

On to GGCUUUCCUUACCAUAUAUTT against Trim7, for which the z-score was -0.675.

For CCAUAUCCCUGUGGAAAAGTT against Manf, the z-score was -0.322.

Turning to CCCUGUAUAUUGCAUUUCCTT against Pcdhb21, the z-score is 0.198.

On to CCUAAUUUCCUAGAUCUUCTT against Rtp1, for which the z-score was -0.439.

On to GCAACAGUUGGUCUAAAAUTT against Psma1, for which the z-score is -2.11 (active).

For the sequence GCAGGUACUAUUUGUGACGTT against Olfr30, the z-score was 1.07.

For CCCACCUUCCGACUUGAAUTT against Col12a1, the z-score is -1.12.

Consider GCCGUCAGAUGACAACUAGTT against Lta, for which the z-score was 0.481.

Turning to GGUUUAACUUUAAUGAUGGTT against Cacna1e, the z-score was -1.39.

GGAUCUUAAGUCCUAACAUTT against Tacc3: the z-score is -2.37 (active).

As for GCGAUCAGUACUGAAGGAATT against Siglecf, the z-score is -1.27.

Regarding CCUAGAUUAAAUACUCGGATT against Saxo2, the z-score was 1.45.

Take GGGUGUUGUGUCCUCUCAATT against Gckr: the z-score was 0.0744.

On to CCUGAUGCCAGUUAACAGUTT against Rcan1, for which the z-score is 0.516.

With GAGAUAAGAUGGGAAAAAATT against Ssbp2, the z-score is -0.338.

GGAAGAAUAAAGUGCUUUGTT against Chga: the z-score was 2.27 (active).

For the sequence GCUAAUCCAGGACUGUUUATT against Trim14, the z-score was -1.66.

On to GAACCAGACUAAGAACUGUTT against Cox6b1, for which the z-score is 5.31 (active).

On to GGAACAGCAGCAGAGUGAATT against Gkap1, for which the z-score was -1.09.

For the sequence GGGACAUAUCUGAAGCAAGTT against Rps26, the z-score is 0.896.

Consider GGUAUAUCCCUCACAAAAGTT against Dnah2, for which the z-score is -1.69.

With ACCUUUUCAAAUCUGUGCGTT against Uts2b, the z-score was -0.928.

Turning to GGAAGUUACUGUGAGAUAATT against Mtbp, the z-score is 0.265.

In the case of GGAGAUGUUGGACUUCAUGTT against Nxnl2, the z-score was -2.42 (active).

On to GCAGGUCACUUUCUAGAGATT against Srsf3, for which the z-score is -2.25 (active).

GCUACUUCAUGGAAUCUUCTT against Mrgprb8: the z-score was -0.668.

As for GCACCAGUCGAAUCCUCAATT against Gpr137, the z-score was -1.46.

Turning to UGGUCGGCUAGAUGAUGGATT against Wdr34, the z-score was -0.7.

As to CGCCUUAUAAUAUACCUAUTT against Clmp, the z-score is 1.12.

For GGAUACCACUUUAGAACCATT against Fgfr2, the z-score is 0.484.

Take CCUUUUGAUGCAUCCCGUCTT against Bpifb3: the z-score is 0.709.

Regarding UGGUGAAUACCAGUCUAAUTT against Tnfrsf23, the z-score is 0.0551.

Take CCAUGUUUUUAUAGCUCUUTT against Sidt2: the z-score was 1.49.

Regarding GGAAAUGUGGUAAUUCCGATT against Cd44, the z-score is 0.256.

As to GGCUGCACAAAGAUGUUCATT against Yy1, the z-score was 2.46 (active).

For the sequence GCUGUGUUAGGAUUGUCCATT against Olfr553, the z-score is 0.252.

As for GGCCUUUACACGUGAGUCUTT against Zfp420, the z-score is -0.864.

Regarding GGUAACAACUUUUAAGCCUTT against Prps2, the z-score was -0.318.

Take GGAGCACAAUUCAAAUUCATT against Zbtb6: the z-score is 2.06 (active).

CCACAGGGACAACAAACUATT against Arid3b: the z-score was 0.0513.

For the sequence CCCAGGACGACGACUUUUUTT against Pnmal1, the z-score is -0.0664.

For GGAAGACAUGAAAUUGUUCTT against Psma3, the z-score was -2.69 (active).

As for GCAGGUUCAUACGAUCCAGTT against Plekha3, the z-score is -0.7.

For the sequence GGCAUACAAAGCCCUCUAUTT against Kcnrg, the z-score is -0.457.

As for GCCAGCAACCCUCUUCGUUTT against Foxo6, the z-score was 0.142.

Consider GGUUAGUCGACAGAAACAATT against Poteg, for which the z-score is -1.11.

Take CGGUAUCACGGUUAUCCUUTT against Olfr215: the z-score was 0.932.

Consider GGAUGUAACUGAAAGAGAATT against Fam133b, for which the z-score is -1.11.

For the sequence CUAUGUGGUCACAAUAGAGTT against Olfr1360, the z-score is 0.411.

Consider GGGACUUCCUUAUUGGAACTT against A830019P07Rik, for which the z-score is 1.23.

With CGGGCAGCUAGAUUUCCAATT against S100a11, the z-score was 2.86 (active).

In the case of CCGAAGUCAACUAAACUUATT against Rmc1, the z-score is 0.732.

For the sequence GCAUUCGAAGCUCUUCUAATT against 4930474M22Rik, the z-score is -1.89.

Take GGAGCAAGUGAUGAUGACCTT against Pkp1: the z-score was -0.263.

In the case of GCCCUCAACCAUAAUUCAATT against Zscan21, the z-score was 2.15 (active).

For GGACAAUUCCAGUCAAUAATT against Ccdc115, the z-score was -1.01.

On to GGGUACCUACAUAGACAAGTT against Rps11, for which the z-score was 0.0651.

GCUCCUAAAAAGGCUCUUUTT against H2ac18: the z-score was -0.463.

GGAAUUGUUAAUUGUGGGATT against Stau2: the z-score was -2.25 (active).

With GGUGGAACUCGUCAAUAGCTT against Vat1, the z-score was 0.269.

With CCCAAAGAAUUAUGAGUGUTT against Gpr149, the z-score was -0.678.

Turning to GGGAGAAACCAUUUCAAGATT against Gm5084, the z-score was 0.0759.

Take GGAGGAAAUGAUCACAGCUTT against Ccl20: the z-score is -2.31 (active).

As for CCUUCUAGUUUGCCUCUGGTT against Olfr877, the z-score is 0.332.

As to GGACAAGAAGCAUCUUUCATT against Smpdl3a, the z-score was -1.16.

Turning to GAAGCAGGCCUGGGAUCUUTT against Vmn1r41, the z-score was 2.01 (active).

Take GGUUCUGGAUUUCUGUUUUTT against Phf24: the z-score was -1.38.

As for GGUGAUUGCUGAAGACGAGTT against Fbxw8, the z-score was -0.172.

For the sequence GGAAGCCAUUAUACAUGACTT against Uvrag, the z-score is -0.261.

Turning to CCACUAUGGCGACCAGAUUTT against Mfap2, the z-score is 0.0375.

In the case of GGAUGCAGAAGCAACUUAATT against AA986860, the z-score was 1.91.

As for GGAAUUCAAGGGCUCCACATT against Grip1, the z-score is 0.378.

With GGCGGAUACUUGAUCGAAATT against Exoc3, the z-score was 2.41 (active).

Consider GGAGCUCGCCAAAAGGAAGTT against Cep19, for which the z-score is 1.97.

Turning to AAAAAUGUCGGAUUCCCAATT against Adgrf3, the z-score was -0.121.

For CGGAUAUGAAUUUUUUGCUTT against Ppp1cb, the z-score is 0.116.

GGAAAGAGAACAUAAAAGATT against Pla2g4a: the z-score was -0.995.

For GGAGAAGGUGCUCAAGUUGTT against Henmt1, the z-score was -2.45 (active).

Turning to GGUGAACGAUGUCAACUUUTT against Dvl1, the z-score is -0.545.

On to GGAGUAGCAAAGAACUGCUTT against Arpc4, for which the z-score was -0.762.

Consider GCAGAGUGACUUUGAAGCGTT against Klf10, for which the z-score is 0.844.

CGAAUCCUUAGUUGAAGAATT against Fastkd1: the z-score was 1.18.

For GCCCUACUAAGUCAAUUAATT against 1700055D18Rik, the z-score was 0.248.

GGUGAUGGUGUAAAAUACATT against Dab2: the z-score is 4.98 (active).

For GGAAAGAUUGUUUGAAGGCTT against Cask, the z-score was -0.252.

For the sequence GCCUUGUGACAGCAUUAGUTT against Slc6a13, the z-score is -0.0361.

As to GCAGAUUUUGACUAAAGGATT against Sbds, the z-score is -0.747.

As for CGGCACCUAUGAGUCUUACTT against Cyp4x1, the z-score is 2.13 (active).

For GGGUUCCAGUUUGUUUCCUTT against Cnbp, the z-score was -0.901.

Turning to GGGACAACACAUUAACUUATT against Uckl1, the z-score was 1.41.

As to CCUUUGGACGCAACCAGUUTT against Ugt1a6b, the z-score was 2.04 (active).

As for GCACAUGUGUUUAUACAUUTT against Sfxn3, the z-score was -0.556.

On to CCCAAUUCCUUAACUAUUATT against Cd209a, for which the z-score is 1.02.

Consider CCUCGUUACAUCCUCCCUGTT against Pold1, for which the z-score is -0.142.

Regarding GCUGUUGGUCUGAUAGCUUTT against Hadhb, the z-score was 0.378.

GGUAUUUGAAUUUCGUCCCTT against Zc3h15: the z-score is 0.122.

Take GGCUAAGAAUGAGACUGGUTT against Abcg4: the z-score was -0.0869.
